Here are results for 36 molecules from PubChem BioAssay.

This experiment relates to Noggin (protein binding on small-molecule microarray). Description: small molecules binding Noggin protein – biochemical, 635/667 nm fluorescence, primary screen (AID 1095).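 Note: score merges 667 nm feature fluorescence with signal to noise over triplicate slides.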 The note with it: 635 nm fluorescence, higher = more signal.
The molecule `O=C1C=C[C@@H](O)[C@@H]2[C@@H]3C(=O)N(C4CCCCC4)C(=O)[C@@H]3CC[C@@H]12` returned a composite z-score of 0.277.

As to `C[C@@H]1CC[C@H]2C(=O)OC(Cc3ccccc3)CN2[C@H]1c1ccc(Br)cc1` (stereo partly specified), the composite z-score is 0.151.

`O=C1[C@H]2[C@H]3[C@H](O)[C@H](O)CC(=NO[C@@H]4O[C@H](CO)[C@@H](O)[C@H](O)[C@H]4O)[C@H]3CC[C@H]2C(=O)N1c1ccc(F)cc1F`: the composite z-score worked out at 0.161.

Consider `COc1ccc(COC(=O)NN=C2C[C@@H](O)[C@@H](O)[C@@H]3[C@@H]4C(=O)N([C@@H](C)c5ccccc5)C(=O)[C@@H]4CC[C@H]23)cc1`, for which the composite z-score was -0.245.

On to `CC(=O)OC[C@H]1O[C@H](CC=NO[C@H](C)c2cn([C@@H]3COC[C@H]3O)nn2)C=C[C@@H]1OC(C)=O`, for which the composite z-score worked out at 0.411.

On to `COc1ccc(O[C@H]2C=C[C@@H](c3ccccc3)O[C@@H]2CO)cc1`, for which the composite z-score was 0.14.

Regarding `CCOC(=O)[C@H](Cc1ccccc1)NC(=O)CCC1CC(OC(=O)NCCc2ccc(F)cc2)CC2(CCCC(COC(=O)NCCOc3ccccc3)O2)O1` (stereo partly specified), the composite z-score amounted to 0.492.

In the case of `O=C1C[C@@H](O)[C@@H](O)[C@@H]2[C@@H]3C(=O)N(C4CCCCC4)C(=O)[C@@H]3CC[C@@H]12`, the composite z-score was found to be 0.354.

As for `CC(CCN1CCCCc2nc(C)c(C)cc21)=NO[C@@H](C)c1cc(-c2c(C)cc(C)cc2C)no1`, the composite z-score is -0.0547.

In turn, `CCOC(=O)[C@H](CC(C)C)NC(=O)CCC1CC(OC(=O)NCc2ccc3c(c2)OCO3)CC2(CCCC(COC(=O)NCCOc3ccccc3)O2)O1` (stereo partly specified) returned a composite z-score of 0.878.

In turn, `C=CC[C@@H]1C=C[C@H](ON=C(C)CCN2CCCc3nc(C)c(C)cc32)[C@@H](CO)O1` displayed a composite z-score of 1.09.

`O=C1CCCC=C1C(O)C1CCCCC1` (stereo unspecified) yielded a composite z-score of -0.0241.

For `CO[C@H]1COC(=O)CC=C[C@H](C)[C@H](OC)COC(=O)[C@@H](C)NC(=O)CC=C[C@@H]1C`, the composite z-score came to 1.61.

Turning to `COC(=O)CC=C[C@@H](C)[C@@H](C=NOC[C@@H](C)[C@H](OCc1ccccc1)C(C)C)OC`, the composite z-score stood at 0.293.

Take `CC(C)CON=C1C[C@@H](O)[C@@H](O)[C@@H]2[C@@H]3C(=O)N(C(C)(C)C)C(=O)[C@@H]3CC[C@@H]12`: the composite z-score turned out to be 1.02.

Regarding `CC1(C)O[C@H]2OC([C@H](O)CON3C(=O)c4ccccc4C3=O)[C@H](O)[C@H]2O1` (stereo partly specified), the composite z-score stood at 0.441.

Consider `CCOC(=O)CCN1C(=O)[C@H]2[C@H]3[C@H](O)[C@H](O)CC(=NNC(=O)OCC)[C@H]3CC[C@H]2C1=O`, for which the composite z-score is 0.412.

Molecule `CCN(CC)CC(O)CN1CCCCc2nc(C)c(C)cc21` (stereo unspecified) returned a composite z-score of 0.454.

The molecule `CC(C)=NO[C@@H](C)c1cn([C@H](CO)Cc2ccccc2)nn1` returned a composite z-score of 0.946.

Regarding `O=C(NN=C1C[C@@H](O)[C@@H](O)[C@@H]2[C@@H]3C(=O)N(Cc4ccccc4)C(=O)[C@@H]3CC[C@H]12)OCc1ccccc1`, the composite z-score was found to be 0.382.

Molecule `CCOC(=O)CCN1C(=O)[C@H]2[C@H]3[C@H](O)[C@H](O)CC(=NOCC=C(C)CCC=C(C)C)[C@H]3CC[C@H]2C1=O` registered a composite z-score of 0.386.

In the case of `CC(=O)OC[C@H]1O[C@@H](ON=C2[C@H]3CCn4c(=O)n(-c5ccccc5)c(=O)n4[C@H]3[C@H](O)[C@@H]3O[C@H]23)[C@H](OC(C)=O)[C@@H](OC(C)=O)[C@@H]1OC(C)=O`, the composite z-score came to 0.349.

`O=C1CCCC=C1C(O)COCc1ccccc1` (stereo unspecified) showed a composite z-score of 0.022.

The molecule `C[C@H]1CC[C@@H](C(=O)O)N[C@@H]1c1cccc(N2CCCC2=O)c1` had a composite z-score of 0.49.

Molecule `COC(=O)[C@H](C)NC(=O)CCC1CC(OC(=O)NCc2ccc3c(c2)OCO3)CC2(CCCC(COC(=O)NCCCN3CCCC3=O)O2)O1` (stereo partly specified) registered a composite z-score of 0.424.

On to `CC(C)(C)N1C(=O)[C@H]2[C@@H]3C(=CC[C@H]2C1=O)C(=O)[C@H]1O[C@H]1[C@H]3O`, for which the composite z-score is -0.0454.

In the case of `CCOC(=O)NN=C1C[C@@H](O)[C@@H](O)[C@@H]2[C@@H]3C(=O)N(C[C@@H]4CCCO4)C(=O)[C@@H]3CC[C@H]12`, the composite z-score is 0.481.

Take `CC(C)=CCCC(C)=CCON=C1C[C@@H](O)[C@@H](O)[C@@H]2[C@@H]3C(=O)N(Cc4ccc5c(c4)OCO5)C(=O)[C@@H]3CC[C@H]12`: the composite z-score was 0.564.

Consider `CC(=O)OC[C@H]1O[C@H](CC=NOC(C)CN2CCCCc3nc(C)c(C)cc32)C=C[C@@H]1OC(C)=O` (stereo partly specified), for which the composite z-score was found to be 1.13.

Molecule `CCOC(=O)[C@H](Cc1ccccc1)NC(=O)CCC1CC(OC(=O)NCCc2ccc(F)cc2)CC2(CCCC(COC(=O)NCc3cccc(C(F)(F)F)c3)O2)O1` (stereo partly specified) yielded a composite z-score of 0.832.

`O=C1C=C[C@@H](O)[C@@H]2[C@@H]3C(=O)N(Cc4ccc5c(c4)OCO5)C(=O)[C@@H]3CC[C@@H]12` came in with a composite z-score of 0.652.

On to `O=C1CCCC=C1C(O)c1ccc([N+](=O)[O-])cc1` (stereo unspecified), for which the composite z-score was 0.111.

`COC(=O)CC=C[C@@H](C)[C@@H](C=NOC(C)CN1CCCCc2nc(C)c(C)cc21)NS(=O)(=O)c1ccc(C)cc1` (stereo partly specified) gave a composite z-score of 0.52.

In turn, `CC(CCC(=O)OC[C@H]1O[C@H](C#Cc2ccccc2)C=C[C@@H]1Oc1ccc(C)cc1)=NOC(C)CN1CCCc2nc(C)c(C)cc21` (stereo partly specified) displayed a composite z-score of 0.538.

`CCN1C(=O)[C@H]2[C@H]3[C@H](O)[C@H](O)CC(=NO[C@H](C)c4cn([C@@H]5COC[C@H]5O)nn4)[C@@H]3CC[C@H]2C1=O` displayed a composite z-score of -0.127.

Take `COc1ccc(-c2cnnc(CCCn3ccnc3-c3ccccc3)n2)cc1`: the composite z-score was found to be 0.592.
